# The sample as a whole holds a higher share of hits than the screen did.
# IDE exosite FP = exo-site inhibitors of human IDE, primary screen, biochemical, fluorescence anisotropy, probe displacement; purified IDE, FL-6b probe fluorescence polarization; active compounds read low; 6.3% of 17,000 active; AID 1259349, 2017; z-score at 20 µM; Insulin-degrading enzyme (Homo sapiens), P14735;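 active means z-score of -3 or lower, meaning strong loss of probe binding signal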;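 further: His-tagged human IDE residues 42-1019 made in E. coli with 30 nM FL-6b probe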
# Target sequence (P14735 42-1019 limits assumed): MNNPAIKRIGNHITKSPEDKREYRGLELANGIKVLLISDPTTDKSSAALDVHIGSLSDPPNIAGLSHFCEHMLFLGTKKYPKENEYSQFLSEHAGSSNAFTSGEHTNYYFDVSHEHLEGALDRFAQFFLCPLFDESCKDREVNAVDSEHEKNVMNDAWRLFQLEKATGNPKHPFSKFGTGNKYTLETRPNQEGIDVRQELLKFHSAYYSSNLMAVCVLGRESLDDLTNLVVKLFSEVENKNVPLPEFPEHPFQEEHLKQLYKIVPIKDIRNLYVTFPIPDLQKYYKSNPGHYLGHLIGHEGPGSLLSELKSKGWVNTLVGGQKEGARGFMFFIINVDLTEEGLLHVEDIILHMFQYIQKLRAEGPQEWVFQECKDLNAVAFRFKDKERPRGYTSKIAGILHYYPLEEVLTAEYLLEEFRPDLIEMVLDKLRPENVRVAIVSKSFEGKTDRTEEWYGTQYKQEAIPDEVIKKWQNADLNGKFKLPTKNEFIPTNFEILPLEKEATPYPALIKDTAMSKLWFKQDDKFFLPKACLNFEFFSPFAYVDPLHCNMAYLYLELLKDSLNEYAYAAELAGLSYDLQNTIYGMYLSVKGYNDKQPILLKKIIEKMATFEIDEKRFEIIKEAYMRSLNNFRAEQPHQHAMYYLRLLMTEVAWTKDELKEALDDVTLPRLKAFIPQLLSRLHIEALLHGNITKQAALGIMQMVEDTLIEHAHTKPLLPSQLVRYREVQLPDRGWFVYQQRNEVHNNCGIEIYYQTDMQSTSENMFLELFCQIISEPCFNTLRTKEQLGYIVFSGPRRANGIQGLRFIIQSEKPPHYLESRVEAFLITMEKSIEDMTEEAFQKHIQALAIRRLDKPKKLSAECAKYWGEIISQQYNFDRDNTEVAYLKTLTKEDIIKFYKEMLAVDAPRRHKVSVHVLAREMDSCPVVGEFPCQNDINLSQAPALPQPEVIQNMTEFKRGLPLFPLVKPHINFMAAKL
# Starred values were filed as active, the others as inactive; ! = not active in a repeat.
SMILES,IDE exosite FP
COc1ccccc1-c1ccc([C@H]2[C@@H](CO)N3CCCCN(C(=O)c4ccncc4)C[C@@H]23)cc1,-1.1
CCC(=O)N1[C@H](C#N)[C@H](c2ccccc2-c2ccccc2)[C@H]1CO,1.2
CO[C@H]1CC[C@@H]2CCOc3c(C#N)cccc3C(=O)N(C)C[C@H](OC)[C@@H](C)C(=O)N(C)C[C@@H]1O2,-0.14
O=C(Cc1ccccn1)N1CC[C@@H]2[C@H]1c1cc(-c3cccc(F)c3)ccc1N[C@@H]2CO,-0.13
O=C(Cc1ccncc1)N1CC(=O)N2[C@H](CO)[C@H](c3ccc(Br)cc3)[C@@H]2C1,0.63
OC[C@H]1[C@@H](c2ccc(-c3ccncc3)cc2)[C@@H]2CN(Cc3ccccn3)CCCCN12,-0.068
Cc1ccc(S(=O)(=O)N2[C@@H]3CNC[C@H]2C3c2ccc(-c3cccc(C)c3)cc2)cc1 (some centres undefined),1.1
O=C(C[C@@H]1C[C@H]2c3cc(NS(=O)(=O)c4ccc(F)cc4)ccc3O[C@H]2[C@@H](CO)O1)NCc1cccnc1,-0.06
C[C@H](CO)N1C[C@H](C)[C@@H](CN(C)C(=O)NC2CCCC2)Oc2cc(-c3cncnc3)ccc2S1(=O)=O,-0.32
CC(=O)N1CCCCN2[C@H](CO)[C@H](c3ccc(-c4ccccc4)cc3)[C@H]2C1,-1.5
O=C(CC1CC1)N1CC(=O)N2[C@H](CO)[C@@H](c3ccc(C#Cc4ccccc4)cc3)[C@H]2C1,-6.4*
N#C[C@@H]1[C@H](c2ccccc2-c2ccccc2F)[C@H](CO)N1C(=O)Cc1ccccc1,-1.6
COc1ccccc1C#Cc1ccc([C@H]2[C@@H](C#N)N(C(=O)C3CCC3)[C@H]2CO)cc1,-4.9*
COc1ccccc1-c1ccc(C2[C@@H]3CN(S(=O)(=O)c4ccc(C)cc4)C[C@H]2N3)cc1 (some centres undefined),-1.2
CC(C)NC(=O)N1CCCCN2[C@H](CO)[C@@H](c3ccc(C#C[C@@H](C)O)cc3)[C@@H]2C1,3.6
Cc1ccc(-c2ccc([C@H]3[C@@H](CO)N4C(=O)CN(C(=O)c5ccc(F)cc5)C[C@@H]34)cc2)cc1,2.8
CN1C(=O)c2cc(NS(C)(=O)=O)ccc2OC[C@@H]2O[C@H](CC(=O)N3CCOCC3)CC[C@@H]21,-1.5
OC[C@H]1[C@H](c2ccc(/C=C/c3ccccc3)cc2)[C@@H]2CN(Cc3ccncc3)CCCCN12,-4.5*
O=C(c1cccc(F)c1)N1CC(=O)N2[C@H](CO)[C@@H](c3ccc(-c4cccnc4)cc3)[C@H]2C1,4.2
O=C(CN1CCOCC1)N1CCCCN2[C@@H](CO)[C@@H](c3ccc(-c4ccccc4F)cc3)[C@@H]2C1,-5.1*
COc1cccc(C#Cc2ccc([C@@H]3[C@@H](C#N)N(C(=O)C4CCCCC4)[C@H]3CO)cc2)c1,2.4
CCCNC(=O)N1C[C@@H]2N[C@H](C1)C2c1ccc(-c2cccc(F)c2)cc1 (some centres undefined),-0.44
COCC(=O)N1[C@H](CN(C)C(=O)c2ccncc2)[C@@H](c2ccccc2)[C@@H]1CO,2.4
CCCN1[C@H](CO)[C@H](c2ccc(-c3ccccc3F)cc2)[C@@H]1CNC(=O)C1CCC1,-2
CCCNC(=O)N1CC(=O)N2[C@H](C1)[C@@H](c1ccc(-c3cccc(C)c3)cc1)[C@@H]2CO,-15*
SMILES,IDE exosite FP
COc1ccccc1C#Cc1ccc([C@@H]2[C@H]3CN(S(C)(=O)=O)CCCCN3[C@H]2CO)cc1,-12*
O=S(=O)(c1ccccc1)N1CCCCN2[C@@H](CO)[C@H](c3ccc(-c4ccccc4)cc3)[C@@H]2C1,1.6
O=C(c1ccc(F)cc1)N1CC(=O)N2[C@H](CO)[C@@H](c3ccc(C#Cc4ccc(F)cc4)cc3)[C@@H]2C1,2.1
C/C=C/c1ccc(C2[C@@H]3CN(C(=O)Cc4ccncc4)C[C@H]2N3)cc1 (some centres undefined),2.8
CCC(=O)N1CC(=O)N2[C@H](CO)[C@H](c3ccc(C#CCC(C)C)cc3)[C@H]2C1,-0.069
Cc1cccc(-c2ccc([C@H]3[C@H]4CN(C(=O)c5cnccn5)CC(=O)N4[C@H]3CO)cc2)c1,-5.4*
CC(C)CC#Cc1ccc([C@@H]2[C@H](CO)N3C(=O)CN(C(=O)NC4CCCCC4)C[C@@H]23)cc1,1.4
O=C(c1ccncc1)N1CC(=O)N2[C@H](C1)[C@H](c1ccc(-c3cccnc3)cc1)[C@@H]2CO,0.98
Cc1ccccc1-c1ccc([C@H]2[C@@H](CO)N3CCCCN(Cc4cccnc4)C[C@H]23)cc1,-11*
COc1ccc2c3c(n(C)c2c1)[C@@H](CO)N(C(=O)c1ccccn1)CC31CN(C(=O)Cc2ccccc2)C1,-0.0084
CCC(=O)N1CC(=O)N2[C@H](CO)[C@@H](c3ccc(C#CCc4ccccc4)cc3)[C@H]2C1,0.71
COc1ccc2c3c([nH]c2c1)[C@@H](CO)N(C(=O)CC1CC1)CC31CN(Cc2cccnc2)C1,0.35
CCC(=O)N1CCCCN2[C@@H](CO)[C@H](c3ccc(C#Cc4ccccc4)cc3)[C@@H]2C1,-9.4*
CN(C[C@H]1[C@H](c2ccccc2)[C@@H](CO)N1CC1CC1)C(=O)c1ccccc1,-0.92
COc1cccc(C#Cc2ccc([C@@H]3[C@H](C#N)N(C(=O)C4CC4)[C@H]3CO)cc2)c1,-0.13
COc1cccc(-c2ccc([C@H]3[C@H]4CN(C(=O)c5ccncc5)CC(=O)N4[C@H]3CO)cc2)c1,1.6
C/C=C/c1ccc(C2[C@H]3CNC[C@@H]2N3Cc2cc(-c3ccccc3)on2)cc1 (some centres undefined),0.067
CCC(=O)N1[C@H](CO)[C@H](c2ccccc2)[C@H]1CN(CC)C(=O)c1ccc(F)cc1,2.2
C[C@H](O)C#Cc1ccc([C@H]2[C@@H](CO)N3CCCCN(C(=O)c4ccc(F)cc4)C[C@H]23)cc1,0.81
O=C1CN(S(=O)(=O)Cc2ccccc2)C[C@@H]2[C@@H](c3ccc(C#Cc4ccccc4)cc3)[C@H](CO)N12,-0.81
O=C(Cc1ccccn1)N1CC2(C1)[C@H](c1ccccc1)[C@@H](CO)N2C(=O)c1ccncc1,-3.7*
CN(C)C(=O)c1cccc(-c2ccc3c(c2)[C@H]2[C@H](CCN2Cc2nccs2)[C@@H](CO)N3)c1,1.4
Cc1ccc(-c2ccccc2[C@H]2[C@@H](C#N)N(C(=O)Cc3cccnc3)[C@H]2CO)cc1,2.1
O=C(NCC[C@@H]1CC[C@H](NC(=O)c2ccncc2)[C@H](CO)O1)Nc1ccc(Cl)cc1,2.2
COCC(=O)N1CC(=O)N2[C@H](C1)[C@H](c1ccc(-c3cccnc3)cc1)[C@@H]2CO,3.1
SMILES,IDE exosite FP
CC(C)CC#Cc1ccc([C@@H]2[C@@H](CO)N3CCCCN(C(=O)c4ccc5c(c4)OCO5)C[C@H]23)cc1,3.7
Cc1cccc(-c2ccc([C@H]3[C@@H](CO)N4CCCCN(S(=O)(=O)c5ccccc5F)C[C@H]34)cc2)c1,-3.5*
COCCNC(=O)C[C@H]1CC[C@@H]2[C@H](COC[C@@H](O)CN2Cc2ccc(Cl)c(Cl)c2)O1,-0.15
CC(C)NC(=O)N1[C@H](CO)[C@@H](c2ccccc2)C12CN(Cc1cc(F)cc(F)c1)C2,0.49
O=C(Nc1ccccc1F)N1[C@@H]2CNC[C@H]1C2c1ccc(-c2cccnc2)cc1 (some centres undefined),-3.3*!
O=C(C[C@@H]1CC[C@H]2[C@@H](COC[C@@H](O)CN2CC2CCOCC2)O1)NCC1CCCCC1,1.1
C[C@H](NC(=O)C[C@H]1CC[C@@H]2[C@@H](COc3ccc(NC(=O)C4CCOCC4)cc3C(=O)N2C)O1)c1ccccc1,-0.8

# Bioassay records deposited in PubChem by Broad Institute.
